Source: PubChem BioAssay
The source made the active and inactive calls.

Key:
Albumin (Bos taurus) = Albumin (Bos taurus) (UniProt P02769); assay: bovine serum albumin binders on microarray, profiling panel, artefact control for SMM control protein annotation, biochemical, small-molecule microarray, Alexa647 label, 635/667 nm fluorescence (AID 1118); conditions: BSA-A647 binding, fluorescence 635 nm, higher = more signal;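 also: score merges 667 nm emission intensity and signal-to-noise per printed compound spot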
Sequence of Albumin (Bos taurus) (P02769 whole entry, looked up): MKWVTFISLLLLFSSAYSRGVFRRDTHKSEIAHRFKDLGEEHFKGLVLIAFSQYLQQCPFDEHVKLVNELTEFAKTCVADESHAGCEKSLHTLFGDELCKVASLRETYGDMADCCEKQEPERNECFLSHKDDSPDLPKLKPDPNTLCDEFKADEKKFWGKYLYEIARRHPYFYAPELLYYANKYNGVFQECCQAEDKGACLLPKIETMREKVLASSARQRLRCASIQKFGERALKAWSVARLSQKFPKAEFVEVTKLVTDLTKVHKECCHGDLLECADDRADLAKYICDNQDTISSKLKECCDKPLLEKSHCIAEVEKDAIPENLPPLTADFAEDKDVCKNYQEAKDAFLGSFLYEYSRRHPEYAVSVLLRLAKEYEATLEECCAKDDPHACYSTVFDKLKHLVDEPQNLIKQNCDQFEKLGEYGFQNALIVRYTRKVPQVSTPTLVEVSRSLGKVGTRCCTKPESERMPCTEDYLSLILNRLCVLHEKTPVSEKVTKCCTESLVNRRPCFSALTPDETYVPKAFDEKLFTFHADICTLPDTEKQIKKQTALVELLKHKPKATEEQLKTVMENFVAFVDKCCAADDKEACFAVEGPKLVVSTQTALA

[1] = small-molecule microarray binders of probe aXIP, primary screen, biochemical, NeuroSMM set, 635/667 nm fluorescence (AID 1119); conditions: higher = more signal, called active from +8 up or from −8 down;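 also: probe is the protein aXip251-270 applied at 1 µg/mL to compound-printed slides; binding of probe to printed compounds measured as 667 nm fluorescence plus signal to noise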
[2] = small-molecule binders of probe aNOTCH3, primary screen, biochemical, small-molecule microarray, 635/667 nm fluorescence (AID 1120); conditions: higher = more signal;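 also: probe is a biotin-tagged antibody raised against NOTCH3 rather than NOTCH3 protein; score merges spot fluorescence near 667 nm with spot signal to noise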
[3] = small-molecule binders of probe aNOTCH2, primary screen, biochemical, small-molecule microarray, 635/667 nm fluorescence (AID 1121); conditions: higher = more signal;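 also: score merges feature fluorescence read at 667 nm with its signal to noise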
[4] = target: Carbonic anhydrase 2 (Homo sapiens) (UniProt P00918); assay: CAII small-molecule binders, profiling panel, biochemical, small-molecule microarray, Alexa647-labelled CAII (AID 1122); conditions: CAII-A647 binding fluorescence, higher = more signal
[5] = COS7 lysate on small-molecule microarray, probe aHis, 635 nm (AID 1123); conditions: COS7 cell lysate, fluorescence, higher = more signal;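 also: z-score combines 667nm fluorescence intensity with signal-to-noise per printed compound spot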
[6] = compound binding in COS7 lysate, probe aLAP1, primary screen, cell lysate, small-molecule microarray (AID 1124); conditions: probe aLAP1, fluorescence, higher = more signal;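 also: lysate comes from COS7 cells expressing LAP1 and is applied at 0.3 µg/mL; score merges spot fluorescence near 667 nm with signal-to-noise over triplicate slides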
Sam68 (KHDRBS1) = assay: Sam68 small-molecule binders, primary screen, biochemical, small-molecule microarray, 635 nm fluorescence (AID 1125); conditions: small-molecule microarray binding, higher = more signal;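 also: score merges 667 nm channel intensity with signal to noise over triplicate slides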
[7] = test system: Chordin-like protein 2 (CHRDL2); assay: CHRDL2 small-molecule binders, primary screen, biochemical, small-molecule microarray, 635 nm fluorescence (AID 1126); conditions: small-molecule microarray binding, fluorescence 635 nm; higher = more signal;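 also: printed compound slides probed with Chrdl2 protein at 4 µg/mL for 1 h at 4 C; score merges 667 nm emission intensity with signal to noise over three replicate slides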
[8] = target: Concanavalin-A (Canavalia ensiformis) (UniProt P02866); assay: ConA small-molecule binders, primary screen, artefact control for SMM control protein annotation, biochemical, small-molecule microarray, Alexa647 label, 635 nm (AID 1127); conditions: ConA-A647 binding fluorescence, higher = more signal;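 also: z combines 667 nm emission intensity with signal-to-noise across three replicate slides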
Sequence of Concanavalin-A (Canavalia ensiformis) (P02866 whole entry, looked up): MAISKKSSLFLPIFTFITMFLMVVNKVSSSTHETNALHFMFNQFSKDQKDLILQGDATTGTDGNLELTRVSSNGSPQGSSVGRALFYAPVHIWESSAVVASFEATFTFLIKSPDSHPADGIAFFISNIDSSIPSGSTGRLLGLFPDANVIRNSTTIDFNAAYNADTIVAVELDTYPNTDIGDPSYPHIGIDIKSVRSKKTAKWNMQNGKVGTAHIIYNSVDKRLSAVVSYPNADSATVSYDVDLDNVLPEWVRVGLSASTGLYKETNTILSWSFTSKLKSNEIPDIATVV

| Structure (SMILES) | composite z-score (Albumin (Bos taurus)) | composite Z-score [1] | composite z-score [2] | composite z-score [3] | composite z-score [4] | composite z-score [5] | composite z-score [6] | composite z-score (Sam68 (KHDRBS1)) | composite z-score [7] | composite z-score [8] |
| --- | --- | --- | --- | --- | --- | --- | --- | --- | --- | --- |
| CC(C)=CCCC(C)=CC(O)C1C=CC2C(=O)N(C)C(=O)C2N1Nc1ccccc1 (stereo not given) | 0.919 | -0.305 (inactive) | 0.286 | -0.011 | 0.435 | 2.66 | 0.309 | 1.3 | 1.28 | 1.18 |
| COCCOC(=O)N1C(=O)[C@@]2(c3cc(C#CCC(C(=O)OC)C(=O)OC)ccc31)[C@H](C(=O)Nc1nc3ccccc3s1)[C@H]1C(=O)O[C@H](c3ccccc3)[C@H](c3ccccc3)N1[C@@H]2c1ccccc1OCCO | 0.893 | 0.259 (inactive) | -0.0343 | -0.0956 | 0.559 | 1.9 | 0.581 | 1.29 | -0.0859 | 1.19 |
| Cc1ccc(S[C@]2(C(=O)NCCCN(C)C)CC(=O)N(Cc3ccccc3C(F)(F)F)[C@@H]2c2ccc(CO)cc2)cc1 | 0.54 | -0.676 (inactive) | -0.0639 | -0.0013 | 0.211 | 0.0645 | -0.41 | 0.0809 | -0.327 | -1.48 |
| COCCOC(=O)N1C(=O)[C@@]2(c3cc(C#Cc4ccc(OC)cc4)ccc31)[C@H](c1ccc(O)cc1)N1[C@H](c3ccccc3)[C@H](c3ccccc3)OC(=O)[C@H]1[C@@H]2C(=O)N1CCc2cc(OC)c(OC)cc2C1 | 0.595 | 0.536 (inactive) | 0.327 | -0.0877 | 0.117 | 0.75 | 0.16 | 1.28 | 0.252 | 1.12 |
| COc1cccc(-c2cccc(=O)o2)c1 | -0.172 | 2.41 (inactive) | 0.366 | 0.38 | 0.111 | 0.175 | -0.0345 | -0.579 | 0.683 | -0.664 |
| CCc1cccc(NC(=O)O[C@H]2[C@H](OC(=O)Nc3ccccc3-c3ccccc3)[C@@H](OC(=O)Nc3ccccc3-c3ccccc3)[C@@H](OC)O[C@@H]2CO)c1 | 0.81 | 0.237 (inactive) | 0.13 | -0.0238 | 0.704 | 2.8 | 0.219 | 1.3 | -0.229 | 1.07 |
| CC(C)OC(=O)C=C1C[C@@H](c2ccccn2)O[C@@H](c2ccccn2)O1 | -0.47 | 0.92 (inactive) | 0.0942 | -0.12 | 0.775 | 0.407 | 1.32 | 0.216 | 1.49 | -0.333 |
| CC#CC(=O)Oc1ccccc1C=CC(=O)OCC | -0.138 | -0.263 (inactive) | 0.0035 | -0.118 | 0.358 | -0.0224 | -0.021 | 0.82 | -0.0448 | 0.502 |
| CC(C)C[C@@H]1NC(=O)[C@H](C(C)C)NC(=O)[C@@]23C(=O)N[C@@H](Cc4ccccc4)C2[C@H](C)[C@@]2(C)O[C@H]2C3/C=C/CC/C=C/CNC1=O (stereo not given in full) | 0.371 | 0.131 (inactive) | 0.0694 | -0.126 | 0.532 | 1.28 | -0.0375 | 1.29 | 0.806 | 0.271 |
| CCCC[C@@H]1C[C@H]1[C@@H](NC(=O)c1cccs1)c1ccc(-c2ccccc2)cc1 | 0.1 | -0.252 (inactive) | 0.206 | -0.14 | 0.254 | 0.874 | -0.202 | 0.393 | 0.0355 | 0.432 |
| N#Cc1ccc(NN2C(C(O)C(c3ccccc3)c3ccccc3)C=CC3C(=O)N(c4ccccc4)C(=O)C32)cc1 (stereo not given) | 0.983 | -0.442 (inactive) | 0.673 | 0.11 | 0.407 | 2.95 | -0.0751 | 1.3 | -0.558 | 1.17 |
| COCCCNC(=O)[C@@]1(C)c2ccccc2C(=O)N(C(C)C)[C@H]1c1ccc(CO)cc1 | -0.106 | 0.466 (inactive) | 0.0001 | 0.0023 | 0.693 | 0.75 | 0.0526 | 1.16 | 1.08 | 0.67 |
| C=CCN1C(=O)[C@@]2(CC=C)N=C(c3ccc(OCCCO)cc3)O[C@H]2c2ccccc21 | 0.272 | 0.33 (inactive) | 0.323 | 0.189 | 0.614 | 3.3 | 1.05 | 1.3 | 1.33 | 1.05 |
